# In PMC5540273 (PLoS ONE, 2017):
# Key:
# Conditions in all cases: concentration: 1 μM, replicates: in singlicate; n = 1
# SBK1 = tested on: SBK1
# SGK2 = tested on: SGK2
# SGK3 = tested on: SGK3
# SGK = tested on: SGK
# SIK2 = tested on: SIK2
# SIK = tested on: SIK
# SLK = tested on: SLK
# SNARK = tested on: T1, SNARK
# T1 construct: gene NUAK2
# SNRK = tested on: SNRK
# SRC = tested on: SRC
# 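Further: KINOMEscan kinase panel screen.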
compound,measurement,setting,value
Clc1cccc(-c2nc(Nc3ccncc3)c3ccccc3n2)c1 [GW873004],%Inh,SBK1,0%
same,%Inh,SGK2,11%
same,%Inh,SGK3,0%
same,%Inh,SGK,6%
same,%Inh,SIK2,0%
same,%Inh,SIK,63%
same,%Inh,SLK,43%
same,%Inh,SNARK,0%
same,%Inh,SNRK,0%
same,%Inh,SRC,0%
COc1ccc(Nc2nccc(N3CCC(NC(=O)Nc4ccc5c(c4)OCO5)C3)n2)cc1 (centres unmarked) [GSK1379745],%Inh,SBK1,21%
same,%Inh,SGK2,6%
same,%Inh,SGK3,6%
same,%Inh,SGK,1%
same,%Inh,SIK2,0%
same,%Inh,SIK,6%
same,%Inh,SLK,27%
same,%Inh,SNARK,8%
same,%Inh,SNRK,0%
same,%Inh,SRC,22%
Cl.c1ccc(Cn2ccc3cc(Nc4ncnc5ccccc45)ccc32)cc1 [GW275568],%Inh,SBK1,0%
same,%Inh,SGK2,0%
same,%Inh,SGK3,46%
same,%Inh,SGK,0%
same,%Inh,SIK2,2%
same,%Inh,SIK,0%
same,%Inh,SLK,32%
same,%Inh,SNARK,35%
same,%Inh,SNRK,14%
same,%Inh,SRC,4%
Cc1ccc(O)cc1Nc1cc(C(F)(F)F)nc2ccc(-c3ccncc3)cc12 [GW630823],%Inh,SBK1,0%
same,%Inh,SGK2,3%
same,%Inh,SGK3,0%
same,%Inh,SGK,14%
same,%Inh,SIK2,11%
same,%Inh,SIK,4%
same,%Inh,SLK,26%
same,%Inh,SNARK,0%
same,%Inh,SNRK,0%
same,%Inh,SRC,18%
O=C(NCCCN1CCCC1=O)c1cnc(NCc2cc(Cl)ccc2Cl)nc1NC1CCNCC1,%Inh,SBK1,0%
same,%Inh,SGK2,0%
same,%Inh,SGK3,0%
same,%Inh,SGK,0%
same,%Inh,SIK2,0%
same,%Inh,SIK,7%
same,%Inh,SLK,14%
same,%Inh,SNARK,0%
same,%Inh,SNRK,0%
same,%Inh,SRC,0%
Fc1ccc(Nc2nccc(-c3c(-c4ccc(Cl)cc4)nn4ncccc34)n2)cc1F [GW829058],%Inh,SBK1,43%
same,%Inh,SGK2,17%
same,%Inh,SGK3,3%
same,%Inh,SGK,18%
same,%Inh,SIK2,0%
same,%Inh,SIK,0%
same,%Inh,SLK,6%
same,%Inh,SNARK,0%
same,%Inh,SNRK,0%
same,%Inh,SRC,14%
Cl.O=S(=O)(c1cccc(F)c1)c1ccc(Nc2ncnc3cc(Br)sc23)cc1Cl [GSK306886],%Inh,SBK1,0%
same,%Inh,SGK2,0%
same,%Inh,SGK3,6%
same,%Inh,SGK,0%
same,%Inh,SIK2,0%
same,%Inh,SIK,0%
same,%Inh,SLK,8%
same,%Inh,SNARK,14%
same,%Inh,SNRK,0%
same,%Inh,SRC,0%
Nc1nccc2scc(-c3ccc4c(c3)CCN4C(=O)Cc3cc(F)ccc3F)c12 [GSK2587663],%Inh,SBK1,11%
same,%Inh,SGK2,0%
same,%Inh,SGK3,0%
same,%Inh,SGK,0%
same,%Inh,SIK2,0%
same,%Inh,SIK,0%
same,%Inh,SLK,13%
same,%Inh,SNARK,0%
same,%Inh,SNRK,8%
same,%Inh,SRC,0%
Cl.Cn1ccc(-c2cccc(Nc3ccnc4cc(-c5nccs5)ccc34)c2)n1 [GW525701],%Inh,SBK1,0%
same,%Inh,SGK2,0%
same,%Inh,SGK3,14%
same,%Inh,SGK,0%
same,%Inh,SIK2,0%
same,%Inh,SIK,0%
same,%Inh,SLK,42%
same,%Inh,SNARK,0%
same,%Inh,SNRK,0%
same,%Inh,SRC,0%
Cl.Cl.c1ccc(-c2cc3ccncc3cc2OC2CCNCC2)cc1 [GSK1122999],%Inh,SBK1,12%
same,%Inh,SGK2,7%
same,%Inh,SGK3,11%
same,%Inh,SGK,0%
same,%Inh,SIK2,0%
same,%Inh,SIK,0%
same,%Inh,SLK,40%
same,%Inh,SNARK,23%
same,%Inh,SNRK,14%
same,%Inh,SRC,0%
FC(F)(F)c1ccc(-c2cc(-c3c[nH]nc3-c3ccccn3)ccn2)cc1 [GW599550],%Inh,SBK1,8%
same,%Inh,SGK2,9%
same,%Inh,SGK3,12%
same,%Inh,SGK,0%
same,%Inh,SIK2,0%
same,%Inh,SIK,0%
same,%Inh,SLK,23%
same,%Inh,SNARK,10%
same,%Inh,SNRK,100%
same,%Inh,SRC,3%
CSc1nn2c(=O)cc(N3CCOCC3)nc2n1Cc1cccc(Cl)c1Cl [GSK2347225],%Inh,SBK1,6%
same,%Inh,SGK2,8%
same,%Inh,SGK3,1%
same,%Inh,SGK,0%
same,%Inh,SIK2,72%
same,%Inh,SIK,13%
same,%Inh,SLK,18%
same,%Inh,SNARK,8%
same,%Inh,SNRK,0%
same,%Inh,SRC,26%
COC(=O)c1cccc(NC(=O)NCCNc2ccnc(Nc3ccc(F)cc3)n2)c1 [GSK1379883],%Inh,SBK1,3%
same,%Inh,SGK2,0%
same,%Inh,SGK3,0%
same,%Inh,SGK,0%
same,%Inh,SIK2,0%
same,%Inh,SIK,0%
same,%Inh,SLK,4%
same,%Inh,SNARK,0%
same,%Inh,SNRK,0%
same,%Inh,SRC,0%
CSc1ccc(NC2=C(c3ccccc3Cl)C(=O)NC2=O)cc1 [SB-342411],%Inh,SBK1,1%
same,%Inh,SGK2,0%
same,%Inh,SGK3,14%
same,%Inh,SGK,0%
same,%Inh,SIK2,5%
same,%Inh,SIK,0%
same,%Inh,SLK,98.7%
same,%Inh,SNARK,19%
same,%Inh,SNRK,0%
same,%Inh,SRC,38%
CCc1nc(-c2cccc(N(C)S(=O)(=O)c3ccccc3)c2)c(-c2ccnc(Nc3ccc(N4CCN(C(C)=O)CC4)nc3)n2)s1 [GSK1645895],%Inh,SBK1,5%
same,%Inh,SGK2,0%
same,%Inh,SGK3,19%
same,%Inh,SGK,0%
same,%Inh,SIK2,0%
same,%Inh,SIK,0%
same,%Inh,SLK,3%
same,%Inh,SNARK,23%
same,%Inh,SNRK,0%
same,%Inh,SRC,16%
c1ccc(-c2ccc3c(-c4ccnc(Nc5ccc6c(c5)OCCO6)n4)cnn3n2)cc1 [GW818941],%Inh,SBK1,7%
same,%Inh,SGK2,0%
same,%Inh,SGK3,8%
same,%Inh,SGK,12%
same,%Inh,SIK2,10%
same,%Inh,SIK,3%
same,%Inh,SLK,20%
same,%Inh,SNARK,4%
same,%Inh,SNRK,0%
same,%Inh,SRC,0%
Oc1ccc2ncnc(Nc3ccc(OCc4ccccc4)cc3)c2c1 [GI262866],%Inh,SBK1,5%
same,%Inh,SGK2,0%
same,%Inh,SGK3,0%
same,%Inh,SGK,6%
same,%Inh,SIK2,0%
same,%Inh,SIK,0%
same,%Inh,SLK,1%
same,%Inh,SNARK,0%
same,%Inh,SNRK,0%
same,%Inh,SRC,0%
